Screening results (PubChem)
Shown are actives, neighbours in structure and some others; about 20% of the full set was active somewhere.
Cycloheximide cs: affects cycloheximide protein synthesis inhibition readout, counter-screen; cell reporter, cycloheximide protein synthesis inhibition counterscreen; 300,000 tested, 12% active; max response, %; in the data active means max response mostly above about 13%, no sharp cut-off; inactive means mostly below about 14%; further: read at 38.3 µM for the half of the compounds with a filed dose
Shiga toxin inh: blocks Shiga toxin action in Vero cells. Vero cells, Shiga toxin protein synthesis inhibition reporter. inhibition, % at 38.7 µM. 290,000 tested, 9.2% active. AID 2315; in the data active means inhibition mostly above about 28%, no sharp cut-off; inactive means mostly below about 43%
Pf growth 48h: inhibits P. falciparum growth in the first generation, 48 h; P. falciparum luciferase growth in erythrocytes, 48 h; Potency, µM (titrated, usually from 28.7 µM), hits mostly inhibitors; 310,000 tested, 5.9% active
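Cell-based growth assay: transgenic P. falciparum expressing firefly luciferase, cultured in red cells within RPMI 1640 containing 0.5% w/v Albumax, 24 mM bicarbonate and gentamycin. A drop in luciferase activity indicates inhibition.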
HCMV inh: human cytomegalovirus inhibition. 410,000 tested, 4.5% active. HFF cells, HCMV-luciferase reporter, 72 h; active compounds read low. AID 1259415. activity change, negative = inhibition, % at 57.5 µM; in the data active means activity change below about -60%; inconclusive means no clear call, values can overlap the other calls; inactive means above about -39%
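Steps: HFFs plated, 16 h 37C; compounds added; HCMV-luciferase added to MOI 1 PFU/cell; 72 h 37C; OneGlo reagent, 5 min room temperature; luminescence read, normalized to controls.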
Pf growth 96h: P. falciparum growth inhibition at 96 hours. P. falciparum luciferase reporter growth, 96 h. Potency, µM (top dose mostly 28.7 µM), hits mostly inhibitors. 320,000 tested, 6.9% active
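Two parasite generations (96 h, 37 C, 5% CO2) of compound exposure in infected erythrocytes (0.05% parasitemia, 2% hematocrit). Luciferase-reporter P. falciparum; decreased luminescence indicates inhibited growth, aimed at apicoplast-acting delayed death.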
Hits are given with their value; . = inactive; ? = inconclusive; / = no result given; [ ] = remark or other dose. Unless noted, the call rests on the fitted dose curve; in most records, active means well fitted inhibition curve with a large enough effect; inconclusive means small, poorly fitted or top-dose-only effect, or another doubt; inactive means no such curve, though single readings can be large or run the other way.

SMILES	Cycloheximide cs	Shiga toxin inh	Pf growth 48h	HCMV inh	Pf growth 96h
Cc1cc(C(=O)OC(C)C(=O)Nc2nc(-c3ccccc3)cs2)c(C)o1 (configuration not stated)	.	.	.	.	/
Cc1ccc(F)cc1NC(=O)CCc1c(C)nn(-c2ccc(N3CCOCC3)nn2)c1C	/	/	/	.	/
O=C(CN1CCN(S(=O)(=O)c2ccc(F)cc2)CC1)Nc1cc(C(F)(F)F)ccc1Cl	.	.	?	.	?
Cc1ccc(NC(=O)c2sc3nc(N4CCOCC4)c4c(c3c2N)CC(C)(C)OC4)cc1	22.3	.	?	.	.
COC(=O)c1ccc(NC(=O)c2cn(-c3ccccc3)nc2-c2ccncc2)cc1	.	.	11.7µM	-97.8	?
O=C(N/N=C/c1ccc(N2CCOCC2)s1)c1ccccc1Br	.	.	.	.	?
CCN1CCc2c(sc(NC(=O)c3ccc(S(=O)(=O)N(C)c4ccccc4)cc3)c2C(=O)NC)C1	.	.	2.08µM	/	1.47µM
Oc1c(Cl)cc(Cl)cc1/C=N/Nc1ncc(Br)cn1	.	.	0.093µM	-94	15µM
CCN(CC)c1ccc(NC(=O)Cn2c3ncccc3c(=O)n2-c2ccccc2)c(C)c1	/	/	/	.	/
CN1CCN(CCCNC(=O)c2ccc(/C=C3\Sc4ccccc4N(Cc4ccc(F)cc4)C3=O)cc2)CC1	.	.	?	-67.4	?
CCOc1ccc(C(=O)Nc2ccc3c(c2)OCCO3)cc1OC	19.7	62.9	.	.	.
CCCCNC(=O)N[C@H]1CC[C@@]23CCCN2C(=O)CCC[C@H]3C1Cc1ccccc1 (some centres not stated)	/	/	/	.	/
Cc1ccc(-n2ncc3c(=O)n(CC(=O)NC4CCCCC4)cnc32)cc1	.	.	.	.	4.7µM
Cc1[nH]c2ccccc2c1/C=N/NC(=O)c1ccccc1	41.8	51.2	.	.	.
O=C(CCC(=O)c1cccs1)OCC(=O)c1ccccc1	/	/	/	.	/
Cc1c(NC(=O)c2ccco2)cccc1-c1nc2cccnc2s1	16	.	?	.	?
CCOC(=O)CC1=CC(C)(CC(=O)OCC)C(C#N)(C#N)C(N)=C1C#N (configuration not stated)	.	.	.	?	.
COC(CN(C(=O)CCl)C(C(=O)NC1CCCCC1)c1ccc(Cl)cc1)OC (configuration not stated)	.	.	?	.	2.9µM
COc1ccccc1NC(=O)c1ccc(-c2ccccc2[N+](=O)[O-])o1	60	115	.	.	.
CCCNC(=O)C1(C)CCCN(C(=O)c2cccnc2Oc2ccccc2)C1 (configuration not stated)	/	/	/	.	/
Cc1cc(N2CCC(C)CC2)nc(-c2ccccc2O)n1	.	.	.	.	.
Cc1cc(C)cc(NC(=O)COC(=O)c2n[nH]c3ccccc23)c1	.	65	.	.	.
NC(=O)c1ccc(NC(=O)CN2CCN(S(=O)(=O)c3ccc4c(c3)OCCO4)CC2)cc1	/	/	.	.	.
CCCc1cc(=O)oc2cc(C)cc(OC(C)C(=O)NCc3ccccn3)c12 (configuration not stated)	.	.	2.6µM	.	2.3µM
CCOC(=O)c1sc(N)c(C#N)c1CSc1nnc(C2CCCCC2)n1N	.	.	/	.	10µM
SMILES	Cycloheximide cs	Shiga toxin inh	Pf growth 48h	HCMV inh	Pf growth 96h
COc1ccc(NC(=S)N(CCc2ccc(OC)c(OC)c2)Cc2ccccn2)cc1	.	.	?	.	11.7µM
COCC(C)n1c(SCC(=O)NCCC2=CCCCC2)nc2ccccc2c1=O (configuration not stated)	.	.	/	.	8.3µM
Cc1nonc1OCCNCc1c(C(=O)N2CCCCCCC2)nc2ccc(Cl)cn12	.	.	3.7µM	.	.
CCOC(=O)c1cnn(-c2nc(C)cc(C)n2)c1N	.	.	.	.	.
CCOc1ccc(-n2nnnc2SCC(=O)N2CCOCC2)cc1	.	.	.	.	.
Cc1ccccc1CN(C)C(C)C(=O)Nc1ccccc1F (configuration not stated)	.	.	?	.	.
COC(=O)c1ccccc1NC(=O)CN(C)Cc1ccccc1	.	.	.	.	.
Cc1ccc2nc(/C(C#N)=C\c3ccc([N+](=O)[O-])o3)[nH]c2c1	.	.	10µM	-103	?
Cc1ccccc1C(=O)NC(=S)Nc1cccc(NC(=O)C(C)C)c1	27	.	.	.	.
CCOC(=O)c1c(NC(=S)N2CCOCC2)sc(C)c1C	.	.	.	.	.
COc1ccc2c(c1)CCN=C2Cc1ccc(OC)c(OC)c1	.	.	?	.	13µM
COc1ccc2c(c1)c(N1CCCC1=O)c(C(=O)Nc1ccc(Cl)cc1C)n2C	/	/	/	.	/
COc1ccc(C(c2sc3ncnn3c2O)N2CC(C)OC(C)C2)cc1OC (configuration not stated)	17	.	.	.	.
CCOCCCNc1nc(C(F)(F)F)nc2c1nnn2Cc1ccccc1Cl	.	.	.[0.00184 µM]	?	.
O=c1cc(O)sc2ccccc12	.	.	.	.	.
Oc1c(N=NC(=S)Nc2ccccc2F)c2ccccc2n1Cc1ccccc1F	.	.	?	.	.
O=C(CNC(=O)c1ccco1)NCC(=O)OCc1ccc(F)cc1	.	.	.	?	3.3µM
O=C(c1cc(S(=O)(=O)N2CCCC2)c[nH]1)N1CCN(c2cccc(Cl)c2)CC1	/	/	/	-101.6	/
COc1ccccc1C1=CC(=O)C[C@H](c2ccc(Cl)cc2)C1	/	/	7.38µM	.	?
COc1cccc(NC(=O)Nc2cccnc2)c1	14	.	.	.	.
O=c1c2ccccc2on1-c1ccccc1	/	/	/	.	/
COc1ccc(S(=O)(=O)NCCc2csc(C)n2)cc1C	.	.	.	.	.
O=C(NCc1ccc2c(c1)OCO2)c1ccc2c(c1)N(Cc1ccccc1F)C(=O)c1ccccc1S2	/	/	/	.	/
CCOc1ccc(N=CNc2ccc(OCC)cc2)cc1	.	.	.	.	?
COc1cc(/C=N/NC(=O)CSc2ccccn2)ccc1OC(C)C	39	68	.	.	.
SMILES	Cycloheximide cs	Shiga toxin inh	Pf growth 48h	HCMV inh	Pf growth 96h
Cc1cnn(-c2cc(N/N=C/c3ccccc3)ncn2)c1	.	.	.	.	.
O=c1[nH]c(COc2ccc(Cl)cc2Br)nc2ccccc12	51	127	.	.	.
CCCCn1c(N)c(N(CC(C)C)C(=O)c2ccc(S(=O)(=O)N(CC)c3ccccc3)cc2)c(=O)[nH]c1=O	/	/	12µM	.	?
Cc1ccc(NC2CCCN(C(=O)c3ccc(C)c(N4CCNC4=O)c3)C2)cc1C (configuration not stated)	9.9	.	.	/	.
Cc1c(C#N)c2ccccc2n1CC(=O)N1CCCC1	.	.	?	.	.
Cc1ccc2nsnc2c1S(=O)(=O)N(Cc1ccco1)Cc1cc2ccc(C)c(C)c2[nH]c1=O	.	.	.	-85.3	.
c1csc(-c2noc(CN3CCOCC3)n2)c1	31	41	.	.	.
Cc1cc(/C=C2\SC(=O)N(C)C2=O)c(C)n1-c1ccc(O)cc1	34	51	.	-69	.
CC(C)(C)N1C(=O)[C@H]2[C@@H](c3ccc(Br)cc3)N3C(=O)N(c4ccccc4)C(=O)[C@@]3(C)[C@H]2C1=O	.	.	?	.	13µM
